Results as given in PubChem BioAssay (NCI).
About 83,000 compounds went through this panel and 20% of them were active in at least one assay; those are over-represented in the sample as a whole.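 Percent growth is the endpoint: 0 to 100 indicates growth inhibition (40 means 60% inhibition), 0 means no net growth, and negative values indicate cell death.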 Activity calls are given as the source filed them. The calls were made as follows: active = growth percent below 10; inactive = the rest.

Columns and labels:
Test in all cases: NCI-60 one-dose screen, 48 h (100 = growth as untreated, 0 = no growth, -100 = all killed)
Settings in all cases: 10 µM unless noted
HT29 colon = tested on: HT29 colon
SNB-75 CNS = tested on: SNB-75 CNS
SNB-19 CNS = tested on: SNB-19 CNS
U251 CNS = tested on: U251 CNS
PC-3 prostate = tested on: PC-3 prostate
SK-MEL-5 melanoma = tested on: SK-MEL-5 melanoma
UACC-62 melanoma = tested on: UACC-62 melanoma
LOX IMVI melanoma = tested on: LOX IMVI melanoma
SK-MEL-28 melanoma = tested on: SK-MEL-28 melanoma
SK-MEL-2 melanoma = tested on: SK-MEL-2 melanoma
EKVX NSCLC = tested on: EKVX NSCLC
SN12C renal = tested on: SN12C renal
UO-31 renal = tested on: UO-31 renal
TK-10 renal = tested on: TK-10 renal
ACHN renal = tested on: ACHN renal
CAKI-1 renal = tested on: CAKI-1 renal
A498 renal = tested on: A498 renal
CCRF-CEM leukemia = tested on: CCRF-CEM leukemia
MOLT-4 leukemia = tested on: MOLT-4 leukemia

Measured: growth

CCCCCCCCCCCCCCCCCCOc1ccccc1CC(=O)OCC[N+]1(C)CCCC1
inactive: HT29 colon 12.4% | SNB-19 CNS 31.1% | PC-3 prostate 21.8% | UACC-62 melanoma 23.3% | SK-MEL-28 melanoma 49.7% | SK-MEL-2 melanoma 65.6% | EKVX NSCLC 53.8% | SN12C renal 12.7% | UO-31 renal 62.8% | TK-10 renal 45.2% | ACHN renal 78.9% | CAKI-1 renal 30.9% | A498 renal 60.7% | CCRF-CEM leukemia 19.8% | MOLT-4 leukemia 18.1%
active: SNB-75 CNS 7.26% | U251 CNS 7.62% | SK-MEL-5 melanoma 1.15% | LOX IMVI melanoma -94.4%

Cc1c(-c2nc3ccc(F)cc3c(=O)[nH]2)c2ccccc2n1C
inactive: HT29 colon 10.7% | SNB-19 CNS 29.2% | U251 CNS 27.6% | PC-3 prostate 47.1% | SK-MEL-5 melanoma 36.2% | UACC-62 melanoma 19.6% | LOX IMVI melanoma 34.5% | SK-MEL-28 melanoma 52% | SK-MEL-2 melanoma 45.6% | EKVX NSCLC 57.5% | SN12C renal 38.8% | UO-31 renal 53.7% | TK-10 renal 83.5% | ACHN renal 36% | CAKI-1 renal 40.8% | CCRF-CEM leukemia 15.6% | MOLT-4 leukemia 23%
active: SNB-75 CNS -7.98% | A498 renal -12.8%

COc1ccc(-c2cc(-c3ccc(Cl)cc3)c(C#N)c(=O)n2CCCCC(=O)Nc2ccccc2N)cc1
inactive: HT29 colon 21.1% | SNB-75 CNS 22.5% | SNB-19 CNS 69.9% | U251 CNS 55.1% | PC-3 prostate 50.1% | UACC-62 melanoma 23.7% | SK-MEL-28 melanoma 65.4% | EKVX NSCLC 47.3% | SN12C renal 42.3% | UO-31 renal 33.4% | TK-10 renal 102% | ACHN renal 51.6% | A498 renal 20.9% | CCRF-CEM leukemia 42.5% | MOLT-4 leukemia 47.8%
active: SK-MEL-5 melanoma -39.1% | LOX IMVI melanoma -60.9% | CAKI-1 renal 1.45%

N#CCSc1nnc2n(Cc3ccccc3)c(=O)c3c4c(sc3n12)CCCC4
inactive: HT29 colon 111% | SNB-75 CNS 91.1% | SNB-19 CNS 104% | U251 CNS 101% | PC-3 prostate 95.2% | SK-MEL-5 melanoma 95.3% | UACC-62 melanoma 95.6% | LOX IMVI melanoma 98.1% | SK-MEL-28 melanoma 116% | SK-MEL-2 melanoma 96% | EKVX NSCLC 94.1% | SN12C renal 96.8% | UO-31 renal 76.2% | TK-10 renal 103% | ACHN renal 106% | CAKI-1 renal 86.2% | A498 renal 93.4% | CCRF-CEM leukemia 86.5% | MOLT-4 leukemia 90.7%

CCCCOC(=O)OCc1cc(=O)c(O)co1
inactive: HT29 colon 101% | SNB-75 CNS 91.5% | SNB-19 CNS 99% | U251 CNS 99.5% | PC-3 prostate 99.6% | SK-MEL-5 melanoma 104% | UACC-62 melanoma 99.4% | LOX IMVI melanoma 99.9% | SK-MEL-28 melanoma 107% | SK-MEL-2 melanoma 109% | EKVX NSCLC 99.7% | SN12C renal 99.2% | UO-31 renal 92.1% | TK-10 renal 94.5% | ACHN renal 97.7% | CAKI-1 renal 93.3% | A498 renal 110% | CCRF-CEM leukemia 109% | MOLT-4 leukemia 102%

COC(=O)CCC(=O)C(=O)OC
active: HT29 colon -9.41% [10 mM] | U251 CNS 3.32% [10 mM] | PC-3 prostate -5.82% [10 mM] | UACC-62 melanoma -52.8% [10 mM] | LOX IMVI melanoma -19.9% [10 mM] | SK-MEL-28 melanoma -1.85% [10 mM] | SK-MEL-2 melanoma -34.9% [10 mM] | SN12C renal 0.923% [10 mM] | UO-31 renal -9.29% [10 mM] | TK-10 renal -8.5% [10 mM] | ACHN renal 6.94% [10 mM] | A498 renal -72.8% [10 mM] | CCRF-CEM leukemia -7.36% [10 mM] | MOLT-4 leukemia -11.4% [10 mM]
inactive: SNB-75 CNS 19% [10 mM] | SNB-19 CNS 12.6% [10 mM] | SK-MEL-5 melanoma 64% [10 mM] | EKVX NSCLC 23.7% [10 mM] | CAKI-1 renal 10.2% [10 mM]

CCNc1nc(-c2ccc(Cl)c(OC)c2)c(-c2ccnc(NCCCNS(=O)(=O)c3ccc(Cl)cc3)n2)s1
inactive: HT29 colon 19.1% | SNB-75 CNS 77.6% | SNB-19 CNS 81.8% | U251 CNS 51.9% | PC-3 prostate 29.4% | SK-MEL-5 melanoma 48.2% | UACC-62 melanoma 29.7% | LOX IMVI melanoma 56.3% | SK-MEL-28 melanoma 38.9% | EKVX NSCLC 75.4% | SN12C renal 66.5% | UO-31 renal 64.9% | ACHN renal 74.1% | CAKI-1 renal 59% | A498 renal 66.8% | CCRF-CEM leukemia 31.6% | MOLT-4 leukemia 22.2%

CCN(CC)CCNC(=O)c1cn2ncnc(Oc3ccc(NC(=O)Nc4ccc(Cl)c(C(F)(F)F)c4)c(F)c3)c2c1C
inactive: EKVX NSCLC 24.5% | SN12C renal 62.5% | TK-10 renal 27.8% | CAKI-1 renal 39.6% | A498 renal 21.1%
active: HT29 colon -42.3% | SNB-75 CNS -7.89% | SNB-19 CNS -48% | U251 CNS -48.6% | SK-MEL-5 melanoma -20.3% | UACC-62 melanoma -46.2% | LOX IMVI melanoma -95.4% | SK-MEL-28 melanoma -86.6% | SK-MEL-2 melanoma -36.9% | UO-31 renal -53% | ACHN renal -44.5% | CCRF-CEM leukemia 4.8% | MOLT-4 leukemia -20.8%

O=C1CC(N2C(=O)/C(=C/C(Cl)=C\c3ccc([N+](=O)[O-])cc3)SC2=S)C(=O)N1c1ccc(Cl)cc1 (centres undefined)
active: HT29 colon 4.25% | U251 CNS 1.45% | PC-3 prostate -5.48% | LOX IMVI melanoma -71.7% | SN12C renal 4.02% | UO-31 renal -42.8% | ACHN renal 1.2%
inactive: SNB-75 CNS 17.2% | SNB-19 CNS 17.4% | SK-MEL-5 melanoma 59.9% | UACC-62 melanoma 16.4% | SK-MEL-28 melanoma 18.2% | SK-MEL-2 melanoma 68.3% | EKVX NSCLC 32.3% | TK-10 renal 38% | CAKI-1 renal 23.5% | A498 renal 55% | CCRF-CEM leukemia 11.4% | MOLT-4 leukemia 11.7%

CCOC(=O)c1cc(-c2ccc([N+](=O)[O-])cc2)n(-c2ccc(C(=O)O)c(O)c2)c1C
inactive: HT29 colon 44.2% | SNB-75 CNS 53.5% | SNB-19 CNS 90.7% | U251 CNS 70.9% | PC-3 prostate 23.5% | SK-MEL-5 melanoma 52% | UACC-62 melanoma 54% | LOX IMVI melanoma 66.8% | SK-MEL-28 melanoma 90.5% | SK-MEL-2 melanoma 53.8% | EKVX NSCLC 55.3% | SN12C renal 72.7% | UO-31 renal 24.5% | TK-10 renal 101% | ACHN renal 68.7% | CAKI-1 renal 79.4% | A498 renal 76.4% | MOLT-4 leukemia 27.2%

CC/C(=C(/c1ccc(Cl)cc1)c1ccc(OCCN2CCCC2)cc1)c1ccc(OC)cc1
inactive: HT29 colon 13.7% | SNB-75 CNS 103% | SNB-19 CNS 80.1% | U251 CNS 45.3% | PC-3 prostate 47.5% | SK-MEL-5 melanoma 66% | UACC-62 melanoma 96.3% | LOX IMVI melanoma 68.7% | SK-MEL-28 melanoma 85% | SK-MEL-2 melanoma 105% | EKVX NSCLC 65.1% | SN12C renal 79.5% | UO-31 renal 59.5% | TK-10 renal 76.9% | ACHN renal 78.6% | CAKI-1 renal 82% | A498 renal 108% | CCRF-CEM leukemia 40.6% | MOLT-4 leukemia 32%

Cc1nnc(-n2c(O)cc(=O)n(-c3ccccc3)c2=S)nc1/C=C/c1ccc(N(C)C)cc1
inactive: HT29 colon 24.3% | SNB-75 CNS 17.3% | SNB-19 CNS 59.8% | U251 CNS 53.7% | PC-3 prostate 67.1% | SK-MEL-5 melanoma 60.6% | UACC-62 melanoma 11.7% | LOX IMVI melanoma 18.8% | SK-MEL-28 melanoma 58.6% | SK-MEL-2 melanoma 55.2% | EKVX NSCLC 66.7% | SN12C renal 65.3% | UO-31 renal 17.1% | TK-10 renal 28.1% | ACHN renal 62% | CAKI-1 renal 23.4% | A498 renal 52.1% | CCRF-CEM leukemia 52.5% | MOLT-4 leukemia 56.1%

N#C/C(=C\c1ccc2ccccc2c1)c1cc2ccccc2[nH]1
inactive: HT29 colon 10.9% | SNB-75 CNS 35.6% | SNB-19 CNS 43.8% | U251 CNS 27.8% | PC-3 prostate 33% | SK-MEL-5 melanoma 35.3% | UACC-62 melanoma 32.2% | LOX IMVI melanoma 32.3% | SK-MEL-28 melanoma 55.3% | EKVX NSCLC 55.3% | SN12C renal 49.8% | UO-31 renal 49% | TK-10 renal 75.6% | ACHN renal 50.4% | CAKI-1 renal 38.1% | A498 renal 33.7% | MOLT-4 leukemia 29%

Cc1nc2sc(C(=O)Nc3ccccc3)c(N)c2cc1C(=O)c1ccccc1
active: A498 renal -3.88% | CCRF-CEM leukemia 8.47%
inactive: HT29 colon 22.9% | SNB-75 CNS 26.2% | SNB-19 CNS 21.3% | U251 CNS 25.4% | PC-3 prostate 33.4% | SK-MEL-5 melanoma 31.9% | UACC-62 melanoma 17.4% | LOX IMVI melanoma 50% | SK-MEL-28 melanoma 46.8% | SK-MEL-2 melanoma 49.9% | EKVX NSCLC 35.2% | SN12C renal 81.5% | UO-31 renal 59.5% | TK-10 renal 54.7% | ACHN renal 51.7% | CAKI-1 renal 35.6% | MOLT-4 leukemia 31.6%
